The record followed here is PubChem BioAssay.

The other results are listed elsewhere or left out. Values without a mark were called inactive. The source made the active and inactive calls.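 The calls were made as follows, unless noted: active = mean inhibition over three repeats above about 26% taken from the earlier screen (limit read from the data); inactive = the rest.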

Assay [1] has as its system TLR4-MyD88 interaction (human), BLA complementation. In words: disruptors of TLR4 binding to MyD88 – cell-based, HeLa CL3-4, BLA complementation, FRET ratio, confirmation (AID 941;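 active = mean inhibition across three repeat runs above about 25% carried over from the earlier screen, limit read from the data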;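 also: plate controls were DMSO only for no effect and clavulanic acid blocking BLA at full dose for full effect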). The following applies: CCF4 FRET ratio, at 8.4 µM, hits give high values.
A short description of assay [2]: BLA reporter interference in HeLa cells – cell-based, full-length BLA, CCF4 FRET ratio, artefact control for TLR4-MyD88 binding inhibitor project, confirmation (AID 1237).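 Also: HeLa cells stably expressing beta-lactamase reporter as counterscreen for TLR4-MyD88 inhibitors; 0% = DMSO and 100% = clavulanic acid full inhibition.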 The following applies: at 8.4 µM, hits give high values.
For assay [3], the target named is Protein-arginine deiminase type-4 (Homo sapiens) (UniProt Q9UM07). In words: protein arginine deiminase 4 blockade, retest – biochemical, fluorescence polarization, confirmation (AID 488796;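 active = mean inhibition across replicates above the hit cutoff set by the earlier primary screen, cut at about 15% in these data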;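 also: inhibitors block active-site labeling by the probe so polarization falls; 0% = PAD4 with probe and DMSO and 100% = probe without PAD4 enzyme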). The settings on record: recombinant PAD4, RCA probe fluorescence polarization; at 6.36 µM; hits give high values.
Sequence of Protein-arginine deiminase type-4 (Homo sapiens) (Q9UM07 whole entry, looked up): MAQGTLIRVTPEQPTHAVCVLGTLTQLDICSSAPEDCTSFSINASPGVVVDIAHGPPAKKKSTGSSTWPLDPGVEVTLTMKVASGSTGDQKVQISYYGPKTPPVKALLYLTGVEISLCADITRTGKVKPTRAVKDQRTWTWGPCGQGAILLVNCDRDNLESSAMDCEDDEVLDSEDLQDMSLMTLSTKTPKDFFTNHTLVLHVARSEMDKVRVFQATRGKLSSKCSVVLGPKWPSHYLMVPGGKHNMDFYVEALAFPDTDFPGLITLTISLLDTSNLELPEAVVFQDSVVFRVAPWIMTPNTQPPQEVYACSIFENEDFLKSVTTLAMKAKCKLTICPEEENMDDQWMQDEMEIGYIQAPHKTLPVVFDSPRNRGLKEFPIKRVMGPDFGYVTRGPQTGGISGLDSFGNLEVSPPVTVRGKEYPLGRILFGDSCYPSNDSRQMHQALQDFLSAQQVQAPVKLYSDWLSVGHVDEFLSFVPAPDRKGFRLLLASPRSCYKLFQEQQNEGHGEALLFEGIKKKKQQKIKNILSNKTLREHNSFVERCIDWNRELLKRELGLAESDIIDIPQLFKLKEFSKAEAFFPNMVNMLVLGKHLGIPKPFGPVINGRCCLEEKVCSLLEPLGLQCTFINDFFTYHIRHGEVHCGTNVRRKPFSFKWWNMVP
Assay [4] is described as follows: potentiators of IFN-gamma STAT1 reporter activity – cell-based, HTS, luciferase reporter, confirmation (AID 1262;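 active = activation above a set limit carried over from the earlier primary STAT1 screen, cut at about 140% in these data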;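 also: simple ratio to median IFN-gamma plus DMSO wells so 0% means no light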). The settings on record: NIH 3T3 STAT1-luciferase reporter, IFN-gamma potentiation, luminescence; at 5.7 µM; hits give high values; 100% = IFN-gamma EC80 alone, no compound.
Assay [5] in a line: blockers of IL-6 STAT3 signaling – U3A cells, luciferase, luminescence, confirmation (AID 1265;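 active = inhibition above the hit cutoff computed for the primary STAT3 screen, cut at about 44% in these data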;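 also: 0% = IL-6 plus DMSO and 100% = IL-6 plus nifuroxazide control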). The following applies: IL-6 STAT3 luciferase reporter, at 5.7 µM, hits give high values, cell line lacks STAT1. In general terms: In a reporter assay the amount or activity of a reporter protein is the signal.
Assay [6] is described as follows: enhancement of NF-kB transcriptional signalling – cell-based, HEK293T, luciferase luminescence, TNF-alpha, counter-screen for STAT1 activator project (AID 1306;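 active = activation above the mean of solvent-only control wells plus 3 SD, set per campaign, cut at about 130% in these data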;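 also: TNF-alpha given at a submaximal dose yielding about 80% of full reporter signal; values are well signal over median control so 100% means no change and 0% no light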). The settings on record: HEK293T NF-kB luciferase reporter, TNF-alpha stimulated, at 5.7 µM, hits give high values, 100% = TNF-alpha with vehicle only. Background: A counterscreen serves to expose hits that act by an unwanted route or on another target.

Assay [7] is described as follows: inhibition of TNF-alpha-driven NF-kB transcription – cell-based, HEK293T, luciferase, TNF-alpha stimulus, counter-screen for STAT3 inhibitor project, confirmation (AID 1308;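 active = inhibition above the mean of solvent-only control wells plus 3 SD, cutoff set per campaign, cut at about 13% in these data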;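 also: 0% = TNF-alpha with DMSO and 100% = TNF-alpha with MG high control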). The following applies: HEK293T NF-kB luciferase reporter, TNF-alpha induced; at 5.7 µM; hits give high values.
Assay [8] deals with Signal transducer and activator of transcription 3 (Homo sapiens) (UniProt P40763). In words: enhancers of IL-6 STAT3 transcription – U3A cells, luciferase, luminescence, counter-screen for STAT1 activator project, confirmation (AID 1316;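 active = activation above the solvent-only control well mean plus 3 SD, set per plate batch, cut at about 110% in these data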;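 also: 0% = no luminescence and 100% = median IL-6 plus DMSO wells; higher means more STAT3 reporter activation so hits are non-selective activators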). The settings on record: U3A cells STAT3-luciferase reporter, IL-6, luminescence; at 5.7 µM; hits give high values; 100 = IL-6 alone, no compound effect; cells lack STAT1.

The nature of assay [9]: inhibition of STAT1-driven transcription – cell-based, NIH 3T3, luciferase luminescence, IFN-gamma, counter-screen for STAT3 inhibitor project, confirmation (AID 1317;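 active = inhibition above the mean plus 3 SD of solvent-only control wells, limit set per screening run, cut at about 16% in these data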;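 also: 0% = DMSO with IFN-gamma and 100% = nifuroxazide control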). The following applies: NIH 3T3 STAT1-luciferase reporter, IFN-gamma induced, at 5.7 µM, hits give high values.
The target of assay [10] is Insulin-degrading enzyme (Homo sapiens) (UniProt P14735). In words: cellular IDE Abeta-cleavage inhibition – fluorescence polarization, HEK cells, FAbetaB substrate, confirmation (AID 435028;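 active = mean inhibition across triplicate wells above the cutoff set by the earlier primary insulin-degrading enzyme screen, cut at about 16% in these data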;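 also: 0% = DMSO wells and 100% = 60 µM reference IDE inhibitor Ii1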). The following applies: at 5.59 µM, hits give high values. (In general: In fluorescence polarisation assays a small probe gives low polarisation when free and higher when bound to something large.)
Sequence of Insulin-degrading enzyme (Homo sapiens) (P14735 whole entry, looked up): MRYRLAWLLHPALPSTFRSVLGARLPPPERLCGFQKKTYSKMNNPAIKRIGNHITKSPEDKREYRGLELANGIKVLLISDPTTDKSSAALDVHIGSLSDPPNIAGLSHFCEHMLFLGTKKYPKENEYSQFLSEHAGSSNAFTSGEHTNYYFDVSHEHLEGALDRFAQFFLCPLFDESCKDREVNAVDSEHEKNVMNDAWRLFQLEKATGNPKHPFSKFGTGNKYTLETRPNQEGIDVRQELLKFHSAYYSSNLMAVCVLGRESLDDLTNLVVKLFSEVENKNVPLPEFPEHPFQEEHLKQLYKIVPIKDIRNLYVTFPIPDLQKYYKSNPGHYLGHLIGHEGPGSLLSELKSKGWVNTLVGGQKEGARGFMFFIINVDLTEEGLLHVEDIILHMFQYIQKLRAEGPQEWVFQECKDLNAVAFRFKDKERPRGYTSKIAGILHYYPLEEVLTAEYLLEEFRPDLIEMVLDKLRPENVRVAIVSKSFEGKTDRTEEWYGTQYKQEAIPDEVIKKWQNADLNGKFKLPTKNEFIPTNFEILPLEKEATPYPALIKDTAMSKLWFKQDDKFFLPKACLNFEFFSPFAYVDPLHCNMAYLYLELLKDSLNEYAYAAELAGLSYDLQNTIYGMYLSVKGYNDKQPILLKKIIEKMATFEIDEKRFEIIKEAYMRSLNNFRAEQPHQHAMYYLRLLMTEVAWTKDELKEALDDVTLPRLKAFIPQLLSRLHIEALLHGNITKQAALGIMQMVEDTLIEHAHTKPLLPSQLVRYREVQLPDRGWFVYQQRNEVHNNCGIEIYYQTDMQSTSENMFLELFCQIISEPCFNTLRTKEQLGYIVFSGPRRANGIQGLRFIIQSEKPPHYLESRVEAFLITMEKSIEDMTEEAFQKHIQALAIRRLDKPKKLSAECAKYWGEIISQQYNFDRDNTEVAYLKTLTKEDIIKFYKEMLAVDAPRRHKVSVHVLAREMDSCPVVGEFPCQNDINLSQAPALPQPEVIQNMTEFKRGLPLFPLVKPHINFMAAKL

Assay [11] is described as follows: HEK cell viability loss – luminescence, cytotoxicity control for IDE inhibitor project (AID 449730; in the data active = inhibition above about 22%;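 also: 0% = vehicle wells and 100% = reference cytotoxic drug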). The following applies: HEK293 cytotoxicity, ATP luminescence; at 5.59 µM; hits give high values.
The subject of assay [12] is DAF-12 nuclear receptor (Heterodera glycines), GAL4-LBD fusion. In words: hgDAF-12 GAL4 fusion reporter activation, retest – cell-based, luminescence, HEK293, GAL4-LBD fusion, confirmation (AID 743050;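 active = mean activation over triplicate wells above the hit cutoff derived from the earlier primary screen, cut at about 11% in these data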;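 also: 0% = DMSO low control and 100% = 2 mM sodium butyrate high control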). The following applies: HEK293 GAL4-hgDAF12 luciferase reporter, agonist mode; at 6.8 µM; hits give high values; percent of butyrate response.
Assay [13] addresses Oxysterols receptor LXR-beta (Homo sapiens) (UniProt P55055). In words: nonspecific reporter activation via LXR – cell-based, luminescence, HEK293, H. glycines campaign, counter-screen for hgDAF-12 agonist project, confirmation (AID 743051;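 active = mean activation of the triplicate above a set limit carried over from the primary screen, none filed active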). The following applies: HEK293 Gal4-LXR luciferase reporter, 24 h; at 6.8 µM; hits give high values.

Sequence of Oxysterols receptor LXR-beta (Homo sapiens) (P55055 whole entry, looked up, the tested form may be a part): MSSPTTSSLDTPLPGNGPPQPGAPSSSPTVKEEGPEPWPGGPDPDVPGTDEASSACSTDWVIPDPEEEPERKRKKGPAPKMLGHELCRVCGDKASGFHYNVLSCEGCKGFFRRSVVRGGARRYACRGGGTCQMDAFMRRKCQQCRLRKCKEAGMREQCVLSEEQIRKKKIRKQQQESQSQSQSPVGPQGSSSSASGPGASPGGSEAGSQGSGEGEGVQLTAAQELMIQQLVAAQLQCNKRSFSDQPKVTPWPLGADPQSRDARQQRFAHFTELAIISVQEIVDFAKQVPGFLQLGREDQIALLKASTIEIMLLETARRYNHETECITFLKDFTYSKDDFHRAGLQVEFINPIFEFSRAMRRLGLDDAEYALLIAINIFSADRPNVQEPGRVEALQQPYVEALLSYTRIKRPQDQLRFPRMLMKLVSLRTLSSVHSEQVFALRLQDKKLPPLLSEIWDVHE

As usually defined, the inhibition is the relative decrease from the control value, in per cent. On to `Cc1nc(Cl)c2oc3ccccc3c2n1`, for which the inhibition in assay [1] was 39% (active); in [2], 20.8%; in assay [3], 7.72%.
For the compound `Cc1ccc2cc3cc(C(=O)N4CCCCCC4)oc3nc2c1`, the activation (% of control) in [4] is 224% (active); in [6], 120%; in assay [8], 137% (active). For the same compound, the results for the inhibition in assay [5], in assay [7] and in assay [9] were 7.37%, -42% and -140%, respectively.
Take `Cc1ccc(NC(=O)Nc2ccc3oc(C)nc3c2)cc1`: the activation (% of control) in assay [4] is 200% (active); in [6] it was 128%; in [8], 102%.
On to `O=C(c1ccc(Cl)cc1)c1cnc(Nc2ccccc2)s1`, for which the inhibition in assay [1] is 9.98%; in assay [2], 29.5% (active).
For `C[n+]1ccc(/C=C/c2c[nH]c3ccccc23)cc1`, the inhibition is 26.1% (active) in assay [1], 42.1% (active) in assay [2], 42.6% (active) in [10] and 13.1% in assay [11].
Take `CC(C)(C)C(=O)c1cnc(Nc2ccccc2)s1`: the activation (% of control) in [4] is 164% (active); in [6], 121%; in assay [8] it was 105%. Moreover, the activation is 13.6% (active) in assay [12] and 0.48% in assay [13].
